Test results taken from PMC7862700, “An all-to-all approach to the identification of sequence-specific readers for epigenetic DNA modifications on cytosine”.

Legend:
Experiment in all cases: DAPPL (digital affinity profiling via proximity ligation, sequencing); 10 mM Tris-HCl pH 7.5, 50 mM NaCl, 1 mM DTT, 4% glycerol, room temperature, 30 min; GST-TFs on glutathione beads, 16-mer random dsDNA library, 0.1% formaldehyde crosslink after washing; high values mean tight binding
Conditions in all cases: protein: recombinant; tags: N-terminal GST; dsDNA, one strand shown
[1] = molecular target: T1, FLI1 (Homo sapiens, UniProt Q01543 1-452)
T1 sequence: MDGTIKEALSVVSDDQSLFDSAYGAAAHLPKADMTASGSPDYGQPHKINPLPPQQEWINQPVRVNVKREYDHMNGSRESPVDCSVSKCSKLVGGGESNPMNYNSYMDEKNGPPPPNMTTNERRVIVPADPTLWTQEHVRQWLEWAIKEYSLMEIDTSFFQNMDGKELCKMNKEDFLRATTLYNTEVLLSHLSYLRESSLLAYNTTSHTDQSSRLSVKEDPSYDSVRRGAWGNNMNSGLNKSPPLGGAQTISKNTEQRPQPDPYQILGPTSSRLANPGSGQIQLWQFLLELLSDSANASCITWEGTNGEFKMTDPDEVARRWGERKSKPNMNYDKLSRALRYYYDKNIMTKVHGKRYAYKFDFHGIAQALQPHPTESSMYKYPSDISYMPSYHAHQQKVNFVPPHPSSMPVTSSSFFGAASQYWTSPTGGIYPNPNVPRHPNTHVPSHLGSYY
Procedure, shortened: (§1)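 Human transcription factors carrying a GST fusion were produced in yeast, bound to glutathione beads, tagged with DNA barcodes and pooled together with a tag-only sample. Each pool was held with 200 nmole of a random double-stranded 16-mer DNA library in Tris/NaCl/DTT/glycerol buffer for 30 min at room temperature, then washed, crosslinked in 0.1% formaldehyde, proximity-ligated with BsaI/T4 ligase (1 h, 37 °C), PCR-amplified and sequenced on an Illumina NextSeq500. Binding signal is the read frequency of each hexamer for a given factor divided by its frequency in the tag-only sample.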

[2] = molecular target: T2, ELK1 (Homo sapiens, UniProt P19419 1-428)
T2 sequence: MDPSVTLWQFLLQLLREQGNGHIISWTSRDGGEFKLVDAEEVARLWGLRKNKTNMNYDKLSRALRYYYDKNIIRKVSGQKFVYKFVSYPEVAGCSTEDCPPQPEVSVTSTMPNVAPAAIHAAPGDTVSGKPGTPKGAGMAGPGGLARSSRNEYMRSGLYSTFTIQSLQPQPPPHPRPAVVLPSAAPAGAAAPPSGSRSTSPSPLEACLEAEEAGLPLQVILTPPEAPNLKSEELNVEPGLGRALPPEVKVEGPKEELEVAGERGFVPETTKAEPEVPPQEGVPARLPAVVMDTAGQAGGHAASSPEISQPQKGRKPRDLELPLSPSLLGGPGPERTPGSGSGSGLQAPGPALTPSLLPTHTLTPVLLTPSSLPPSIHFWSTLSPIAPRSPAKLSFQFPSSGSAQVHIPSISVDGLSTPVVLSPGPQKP
Procedure, shortened: as §1

[3] = molecular target: T3, GABPA (Homo sapiens, UniProt Q06546 1-454)
T3 sequence: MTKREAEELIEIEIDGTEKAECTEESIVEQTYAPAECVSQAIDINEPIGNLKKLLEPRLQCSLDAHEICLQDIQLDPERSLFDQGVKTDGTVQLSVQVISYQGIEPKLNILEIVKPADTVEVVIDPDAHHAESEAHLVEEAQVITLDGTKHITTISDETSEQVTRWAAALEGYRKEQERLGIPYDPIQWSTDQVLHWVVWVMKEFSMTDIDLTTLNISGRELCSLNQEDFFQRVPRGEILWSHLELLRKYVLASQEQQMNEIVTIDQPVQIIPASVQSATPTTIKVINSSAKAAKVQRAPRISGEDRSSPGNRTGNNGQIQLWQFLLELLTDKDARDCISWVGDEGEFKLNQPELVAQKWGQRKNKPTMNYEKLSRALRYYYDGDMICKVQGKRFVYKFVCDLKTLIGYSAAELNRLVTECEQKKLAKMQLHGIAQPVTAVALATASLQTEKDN
Procedure, shortened: as §1

[4] = molecular target: T4, ERG (Homo sapiens, UniProt P11308 1-479)
T4 sequence: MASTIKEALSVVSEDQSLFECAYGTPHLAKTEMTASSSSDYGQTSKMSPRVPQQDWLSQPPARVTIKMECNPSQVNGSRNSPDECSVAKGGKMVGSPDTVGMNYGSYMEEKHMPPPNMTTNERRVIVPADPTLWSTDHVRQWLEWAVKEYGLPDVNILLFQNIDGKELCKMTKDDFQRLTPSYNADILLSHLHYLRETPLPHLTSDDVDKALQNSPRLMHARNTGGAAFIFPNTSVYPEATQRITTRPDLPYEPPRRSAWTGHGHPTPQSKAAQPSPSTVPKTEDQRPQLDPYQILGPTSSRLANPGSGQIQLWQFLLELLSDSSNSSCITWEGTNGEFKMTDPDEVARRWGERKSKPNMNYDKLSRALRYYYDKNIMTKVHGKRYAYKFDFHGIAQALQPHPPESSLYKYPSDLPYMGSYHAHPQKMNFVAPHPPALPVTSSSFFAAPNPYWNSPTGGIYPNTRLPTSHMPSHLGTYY
Procedure, shortened: as §1

[5] = molecular target: ELF1 (Homo sapiens, UniProt P32519 1-619)
Sequence of ELF1 (P32519 whole entry): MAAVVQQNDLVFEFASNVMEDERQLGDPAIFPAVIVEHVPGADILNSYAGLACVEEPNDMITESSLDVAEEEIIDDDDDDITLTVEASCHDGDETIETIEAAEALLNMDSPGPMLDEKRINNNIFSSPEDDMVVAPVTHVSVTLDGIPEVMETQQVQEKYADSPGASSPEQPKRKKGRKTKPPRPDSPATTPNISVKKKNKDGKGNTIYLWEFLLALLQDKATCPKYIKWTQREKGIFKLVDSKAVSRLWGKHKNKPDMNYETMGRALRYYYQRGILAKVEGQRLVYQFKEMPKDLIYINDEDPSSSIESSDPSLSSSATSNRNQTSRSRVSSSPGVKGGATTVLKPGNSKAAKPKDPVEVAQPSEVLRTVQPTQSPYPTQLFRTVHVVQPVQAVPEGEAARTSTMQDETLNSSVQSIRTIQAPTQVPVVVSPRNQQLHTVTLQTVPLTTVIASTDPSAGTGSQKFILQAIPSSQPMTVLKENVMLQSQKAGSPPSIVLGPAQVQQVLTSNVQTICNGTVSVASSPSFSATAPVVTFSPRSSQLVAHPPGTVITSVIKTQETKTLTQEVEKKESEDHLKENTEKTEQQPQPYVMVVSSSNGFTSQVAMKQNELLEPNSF
Procedure, shortened: as §1

[6] = molecular target: T5, EHF (Homo sapiens, UniProt Q9NZC4 1-300)
T5 sequence: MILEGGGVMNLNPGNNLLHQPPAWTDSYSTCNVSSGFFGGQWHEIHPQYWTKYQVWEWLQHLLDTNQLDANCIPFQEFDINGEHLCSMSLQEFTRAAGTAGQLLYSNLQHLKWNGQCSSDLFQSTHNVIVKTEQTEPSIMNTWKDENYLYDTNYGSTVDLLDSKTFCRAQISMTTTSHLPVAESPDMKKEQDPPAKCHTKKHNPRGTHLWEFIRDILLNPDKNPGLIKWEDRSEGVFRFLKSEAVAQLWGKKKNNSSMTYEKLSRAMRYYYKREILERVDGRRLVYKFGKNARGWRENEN
Procedure, shortened: as §1

[7] = molecular target: SPI1 (Homo sapiens, UniProt P17947 1-270)
Procedure, shortened: as §1

[8] = molecular target: SPIB (Homo sapiens, UniProt Q01892 1-262)
Sequence of SPIB (Q01892 whole entry): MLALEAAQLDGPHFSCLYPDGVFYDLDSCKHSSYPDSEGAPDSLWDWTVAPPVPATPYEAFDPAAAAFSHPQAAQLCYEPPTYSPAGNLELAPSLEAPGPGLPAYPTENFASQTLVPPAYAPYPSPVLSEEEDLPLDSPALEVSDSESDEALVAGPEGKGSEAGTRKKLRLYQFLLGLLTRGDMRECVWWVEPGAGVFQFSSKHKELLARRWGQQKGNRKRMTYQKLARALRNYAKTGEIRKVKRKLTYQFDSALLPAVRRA
Procedure, shortened: as §1

[9] = molecular target: T6, ELK3 (Homo sapiens, UniProt P41970 1-407)
T6 sequence: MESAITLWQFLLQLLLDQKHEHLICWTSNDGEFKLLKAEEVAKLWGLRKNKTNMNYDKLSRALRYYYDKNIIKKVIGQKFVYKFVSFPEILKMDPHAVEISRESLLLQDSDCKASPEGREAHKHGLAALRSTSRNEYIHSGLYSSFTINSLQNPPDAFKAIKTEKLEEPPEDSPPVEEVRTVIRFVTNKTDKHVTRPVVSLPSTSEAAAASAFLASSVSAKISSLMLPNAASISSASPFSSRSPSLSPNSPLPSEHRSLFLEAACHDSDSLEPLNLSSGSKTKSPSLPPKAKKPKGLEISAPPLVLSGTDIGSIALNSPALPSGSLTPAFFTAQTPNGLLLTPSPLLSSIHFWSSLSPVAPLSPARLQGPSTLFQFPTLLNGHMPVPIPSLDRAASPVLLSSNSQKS
Procedure, shortened: as §1

## AACTAT
[1]
  binding signal: 1.37 fold enrichment (6-mer frequency, TF over GST control)
[2]
  binding signal: 1.36 fold enrichment (6-mer frequency, TF over GST control)
[3]
  binding signal: 1.38 fold enrichment (6-mer frequency, TF over GST control)
[4]
  binding signal: 1.36 fold enrichment (6-mer frequency, TF over GST control)
[5]
  binding signal: 1.29 fold enrichment (6-mer frequency, TF over GST control)
[6]
  binding signal: 1.36 fold enrichment (6-mer frequency, TF over GST control)
[7]
  binding signal: 1.33 fold enrichment (6-mer frequency, TF over GST control)
[8]
  binding signal: 1.29 fold enrichment (6-mer frequency, TF over GST control)
[9]
  binding signal: 1.36 fold enrichment (6-mer frequency, TF over GST control)
